Screens as filed in PubChem BioAssay.
An excerpt weighted towards active compounds, which were near 10% of everything screened.
GPT2 inh – GPT2 alanine aminotransferase inhibition; Q8TD30; 100,000 tested, 0.25% active; Recombinant GPT2, coupled pyruvate oxidase/HRP Amplex Red fluorescence; Potency, µM (doses to about 57.7 µM), for the others: at the highest dose activity change, negative = inhibition, hits mostly inhibitors; also: nearly all actives have a fitted effect of over 60% in size
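Recombinant GPT2 (10ng/uL) with 250uM a-KG and 2mM L-alanine, 30 min at room temperature, in HEPES pH 7.5 buffer. Pyruvate detected by pyruvate oxidase/HRP/Amplex Red fluorescence after 30 min in the dark; AOA (50uM) as positive control.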
HEK293 tox – cytotoxic compounds in HEK 293 cells; 94,000 tested, 6.6% active; Potency, µM (highest dose often 115 µM), without a hit: top-dose activity change, negative = cytotoxicity, hits mostly inhibitors; HEK 293 viability, ATP luminescence (CellTiter-Glo), 48-72 h; also: nearly all actives have a fitted effect of over 60% in size
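qHTS cytotoxicity; HEK 293, 250 cells/well; compound pinned; 48 or 72 hr, 37 degree Celsius, 5% CO2, 95% humidity; CellTiter-Glo, 10 min RT; luminescence (ATP).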
hNpr1 antagonist – human Npr1 receptor antagonism. P16066. HEK293 hNpr1 GloSensor cGMP, ANP-stimulated luminescence. Potency, µM (series often up to 46.3 µM), for inactives: at the highest dose activity change, negative = inhibition, usual class: inhibitors. 76,000 tested, 1.6% active. AID 1347048; calls by dose curve; also: nearly all actives have a fitted effect of over 60% in size
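HEK293 cells stably expressing human Npr1 and cGMP GloSensor pGS-40F, loaded 2 h with 2% GloSensor reagent, given compound 30 min at room temperature. Luminescence read before and 20 min after 0.1 nM hNppA.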
FLuc inh – inhibitors of firefly (Photinus pyralis) luciferase; purified P. pyralis luciferase, luminescence, biochemical; AID 1347043; Potency, µM (titrated, usually from 115 µM), actives largely listed as inhibitors; 76,000 tested, 2.5% active; also: nearly all actives have a fitted effect of over 65% in size
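FLuc 10nM, D-luciferin 10uM, ATP 10uM, Mg acetate 10mM, Tris acetate pH 7.5, Tween/BSA; cpd qHTS; enzyme added last; CCD luminescence.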
NIH3T3 tox – kills NIH 3T3 cells | NIH 3T3 viability, CellTiter-Glo ATP luminescence, 48-72 h | Potency, µM (highest dose often 96.7 µM), inactives show at the top dose activity change, negative = cytotoxicity, most hits filed as inhibitors | 94,000 tested, 4.3% active; also: nearly all actives have a fitted effect of over 55% in size
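Cytotoxicity was measured by CellTiter-Glo ATP luminescence after 48 or 72 h compound exposure at 37 °C. Mouse NIH 3T3 fibroblasts were seeded at 400 cells/well and dosed by 23 nL pin transfer.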
* = called active by the depositor; i = inactive; ? = inconclusive; nt = no result shown; [ ] = another dose, or the depositor's remark. Unless noted, calls follow the shape of the dose curve; as a rule, active = well fitted curve in the direction sought with a large enough effect; inconclusive = small, poorly fitted or top-dose-only effect, or another doubt; inactive = no such curve, though single readings can be large; an effect the other way counts as inactive or inconclusive. % is scaled to controls: 0 for no effect and ±100 for the full control effect; potency is read from the fitted curve at half-maximal effect.

SMILES	GPT2 inh	HEK293 tox	hNpr1 antagonist	FLuc inh	NIH3T3 tox
CCOC(=O)C1CCN(C(=O)c2cn3ccnc(-c4ccc(OC)cc4)c3n2)CC1	-1%	79µM*	-21%	i	?
COCCNc1ncc(-c2ccccc2)c2c1OCC2	i	?	-4%[70.6 µM]	28µM*	?
CN(Cc1ccccc1)C(=O)C[C@@H]1CCNC[C@@H]1Cc1cc(-c2ccc(F)cc2)on1	i	35µM*	-23%[70.6 µM]	i	32µM*
COCc1cc(NCc2cccnc2Oc2cccc(C(F)(F)F)c2)ncn1	4%	50µM*	-7%	i	-32%
CCc1ccc(C(=O)NC2CCN(c3cnn(CCOC)c(=O)c3)CC2)cc1	0%	1%	-17%	i	-10%
COc1ccccc1-c1ccc(CN2CCC(N[S+](=O)([O-])c3ccccc3)C2)cc1 (stereo not drawn)	nt	35µM*	nt	nt	32µM*
Cc1cccc(-c2cccc(CN3CCC(NC(=O)c4ccncc4)CC3)c2)c1	-8%	32µM*	nt	nt	32µM*
CC(C)c1noc(CC2CCN(C(=O)c3ccccn3)CC2)n1	i	?	2%	i	i
CCCn1cc2c3c(cccc31)CN(C(=O)COc1ccc(F)cc1)CC2	-16%	45µM*	-22%	i	?
O=C1NCCOCCN(C(=O)Nc2ccc3c(c2)OCCO3)[C@@H]2CCCC[C@H]12	i	-1%	-23%	16µM*	-2%
O=C(NCC(F)(F)F)C1CCN(Cc2ccccc2-c2ccccc2F)CC1	nt	-17%	nt	nt	-22%
Cc1[nH]cnc1CN1CCNc2cc(-c3ccccc3)ncc2C1	i	?	-5%[70.6 µM]	?	?
COc1ccc(Cl)cc1NC(=O)Cn1c(N(C)Cc2ccccc2)nc(C)cc1=O	-13%	?	-12%	i	?
Cn1ccnc1CN1C(=O)CO[C@H](c2ccc(NC(=O)c3ccc(C(F)(F)F)cc3)cc2)[C@H]1CO	?	-26%	14%	35µM*	-25%
Nc1ccc2ncnc(N3CCCC3)c2c1	2%	?	-9%	i	-22%
CO[C@H]1C(=O)N(C2CCN(C(=O)c3cnn(C)c3)CC2)[C@H]1c1ccncc1	1%	i	-3%	i	i
CCN1c2cc(C(=O)Nc3ccc(Cl)cc3)ccc2C(=O)N2CCCCCC21 (stereo not drawn)	i	45µM*	-7%	i	?
CCCn1cc(-c2ccnc(NCc3c(F)ccc(C)c3F)n2)c(C)n1	-1%	50µM*	1%	i	?
O=C(Nc1ccc(Cl)cc1Cl)c1cccn2cncc12	i	?	-19%[70.6 µM]	45µM*	?
Nc1nc(C2CC(N)C2)cc(N2CC(c3nc4ccccc4[nH]3)C2)n1 (stereo not drawn)	i	-13%	5%	i	-4%
COCC(=O)N[C@H]1C[C@@H](c2nc(-c3ccc(F)cc3)no2)N(C)C1	i	-4%[172 µM]	-3%[70.6 µM]	i	-5%[174 µM]
CC(C)(C)C(=O)NC1CCCc2c1[nH]c1ccc(F)cc21 (stereo not drawn)	-31%	45µM*	-7%	i	?
COc1cccc([S+](=O)([O-])N2CCC3(CC2)NC(=O)c2ccccc2O3)c1	-10%	40µM*	?	i	?
O=C1CC2CCN([S+](=O)([O-])c3cccs3)CC2CCN1 (stereo not drawn)	-3%	-3%	nt	nt	-6%
O=C(NCc1ccccc1Cl)c1nc2sccn2c1-c1ccc(F)cc1	i	-9%	nt	nt	-31%
Fc1cc(Nc2ncc(-c3ccccc3)c3c2OCC3)cc(N2CCOCC2)c1	3%[88.5 µM]	?	1%[70.6 µM]	i	?
O=C(Nc1ccc(F)cc1)c1ccc2c(c1)OCCN(C1CCC1)C2	4%[88.5 µM]	?	-18%[70.6 µM]	45µM*	?
O=C(Nc1cccc(-c2nnc3n2CCCC3)c1)c1ccccc1F	2%	-19%	2%	i	?
